From PubChem BioAssay AID1159580 (chemical genetic matrix, 2015)
Values joined by “and” are separate entries in the source; they are usually repeats but may differ in a detail not shown here. Equal entries are not always repeated. The whole screen tested about 5,500 compounds, of which about 2,000 (36%) were called active. Another 18% or so got no clear call; they are omitted. No stated cut-off is given here; in the data, active means normalized growth mostly below about 0.91 (no sharp cut-off); inconclusive means no clear call, values can overlap the other calls; inactive means mostly above about 0.92. Some of the results follow.

Assay: chemical genetic growth profiling, strain panel (AID 1159580);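 further: tested at 20 µM; growth read once vehicle control cultures reached saturation at 30 °C; 1 = growth at the plate median or of vehicle wells; lower values mean less growth of the strain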
Conditions: S. cerevisiae deletion strains, growth OD

Measured: normalized growth

C[C@]12CCC3C(CC[C@]4(O)C[C@@H](O)CC[C@]34C=O)[C@@]1(O)CCC2C1=CC(=O)OC1 (stereo not given in full)
inactive: locus YAL021C, strain ccr4, hits give low values 0.92 | locus YAL026C, strain drs2, hits give low values 0.983 | locus YAL030W, strain snc1, hits give low values 0.975 | locus YBL061C, strain skt5, hits give low values 0.979 | locus YBR009C, strain hhf1, hits give low values 0.967 | locus YBR021W, strain FUR4, hits give low values 1 | locus YBR023C, strain chs3, hits give low values 0.98 | locus YBR171W, strain sec66, hits give low values 0.986 | locus YBR229C, strain ROT2, hits give low values 0.94 | locus YBR231C, strain swc5, hits give low values 0.995 | locus YBR279W, strain paf1, hits give low values 0.986 | locus YCL011C, strain gbp2, hits give low values 0.943 | locus YCL016C, strain dcc1, hits give low values 0.958 | locus YCL029C, strain bik1, hits give low values 0.962 | locus YCL069W, strain vba3, hits give low values 0.981 | locus YCR088W, strain abp1, hits give low values 0.988 | locus YDL005C, strain med2, hits give low values 0.969 | locus YDL035C, strain GPR1, hits give low values 0.964 | locus YDL040C, strain nat1, hits give low values 0.992 | locus YDL074C, strain BRE1, hits give low values 1.01 | locus YDL101C, strain DUN1, hits give low values 0.987 | locus YDL185W, strain tfp1, hits give low values 0.962 | locus YDL192W, strain arf1, hits give low values 0.976 | locus YDR001C, strain nth1, hits give low values 0.967 | locus YDR069C, strain doa4, hits give low values 0.986 | locus YDR101C, strain arx1, hits give low values 0.97 | locus YDR137W, strain rgp1, hits give low values 0.971 | locus YDR159W, strain sac3, hits give low values 1.05 | locus YDR162C, strain NBP2, hits give low values 0.975 | locus YDR195W, strain ref2 1.01 | locus YDR297W, strain sur2, hits give low values 0.994 | locus YDR318W, strain mcm21, hits give low values 0.98 | locus YDR334W, strain swr1, hits give low values 0.978 | locus YDR335W, strain msn5, hits give low values 0.989 | locus YDR388W, hits give low values 0.982 | locus YDR392W, strain spt3, hits give low values 0.889 | locus YDR502C, strain sam2, hits give low values 0.99 | locus YEL003W, strain gim4, hits give low values 0.991 | locus YEL037C, strain rad23, hits give low values 0.979 | locus YEL061C, strain CIN8 (second series), hits give low values 0.984 | locus YEL061C, strain CIN8, hits give low values 0.986 | locus YER016W, strain bim1, hits give low values 0.991 | locus YER110C, hits give low values 0.98 | locus YER111C, strain swi4, hits give low values 1.02 | locus YER155C, strain BEM2 (second series), hits give low values 1.06 | locus YER155C, strain BEM2, hits give low values 0.994 | locus YER167W, strain BCK2, hits give low values 0.984 | locus YFR010W, strain ubp6, hits give low values 0.982 | locus YGL078C, strain dbp3, hits give low values 0.996 | locus YGL086W, strain mad1, hits give low values 0.992 | locus YGL167C, strain pmr1, hits give low values 0.965 | locus YGL173C, strain kem1, hits give low values 0.994 | locus YGL227W, strain vid30, hits give low values 0.998 | locus YGL240W, strain doc1, hits give low values 1.03 | locus YGL248W, strain PDE1, hits give low values 1 | locus YGL253W, strain hxk2, hits give low values 0.985 | locus YGR135W, strain pre9, hits give low values 0.975 | locus YGR229C, strain SMI1, hits give low values 0.991 | locus YGR252W, strain gcn5, hits give low values 0.988 | locus YHR013C, strain ard1, hits give low values 0.953 | locus YHR027C, strain rpn1, hits give low values 0.973 | locus YHR030C, strain SLT2, hits give low values 0.991 and 0.995 | locus YHR079C, strain IRE1 (second series), hits give low values 0.98 | locus YHR079C, strain IRE1, hits give low values 0.988 | locus YHR094C, strain hxt1, hits give low values 0.976 | locus YHR129C, strain ARP1, hits give low values 0.989 | locus YHR142W, strain chs7, hits give low values 0.971 | locus YHR200W, strain rpn10, hits give low values 0.964 | locus YIL066C, strain RNR3, hits give low values 0.95 | locus YIL073C, strain SPO22, hits give low values 0.958 | locus YIL125W, strain kgd1, hits give low values 0.969 | locus YIR030C, strain dcg1, hits give low values 0.975 | locus YJL092W, strain hpr5, hits give low values 0.97 | locus YJL095W, strain BCK1 (second series), hits give low values 0.98 | locus YJL095W, strain BCK1, hits give low values 1.05 and 1.01 | locus YJL115W, strain asf1, hits give low values 0.968 | locus YJL129C, strain trk1, hits give low values 0.999 | locus YJL134W, strain LCB3, hits give low values 0.98 | locus YJL154C, strain vps35, hits give low values 0.984 | locus YJL164C, strain tpk1, hits give low values 0.933 | locus YJL166W, strain qcr8, hits give low values 1 | locus YJL168C, strain set2, hits give low values 0.982 | locus YJL187C, strain SWE1 (second series), hits give low values 1.01 | locus YJR043C, strain POL32, hits give low values 0.964
active: locus YER015W, strain faa2, hits give low values 0.922
